# Compound activity from PubChem.
# Compounds with a hit are over-represented: about 1.4% of the library has one in this group of screens.
# MEX-5 binding: C. elegans MEX-5 TCR-2 RNA binding activity | Q9XUB2 | MEX-5/FITC-TCR2 RNA binding, fluorescence polarization; stronger effect = lower value | activity score (negative = inhibition of binding), % at 10 µM | 0.38% of 300,000 active | AID 1832;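 active = inhibition past about -25% in most replicates, and total fluorescence under double the plate's negative control median, limit read from the data; inconclusive = replicates evenly split on the limit, or fluorescence at least double controls; inactive = too little inhibition in most replicates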
# EBV gp42 inh: inhibitors of Epstein-Barr virus glycoprotein 42. AID 1085. Q1HVG2. inhibition, % (tested at 21.74 µM). Fluorescence polarization binding assay, mP read-out. 0.42% of 220,000 active; in the data active = inhibition above about 50%
# Target sequence (Q1HVG2 whole entry, looked up): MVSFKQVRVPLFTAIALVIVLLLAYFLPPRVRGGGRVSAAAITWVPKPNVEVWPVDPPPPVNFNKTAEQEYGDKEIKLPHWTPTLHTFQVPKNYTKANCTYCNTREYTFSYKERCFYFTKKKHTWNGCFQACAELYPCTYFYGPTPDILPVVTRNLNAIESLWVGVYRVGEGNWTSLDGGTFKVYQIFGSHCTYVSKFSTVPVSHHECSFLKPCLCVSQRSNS
# eLon inh: inhibitors of E. coli Lon protease; AID 602123; P0A9M0; purified E. coli Lon protease, fluorescence polarization; 0.42% of 360,000 active; inhibition, % at 7.94 µM; in the data active = inhibition above about 13%, passing the limit was not always enough
# Bcl-xL primary: Bcl-xL (human) inhibition. Q07817. GST-Bcl-xL / FITC-Bim BH3 peptide fluorescence polarization. inhibition, % at 10.9 µM. 0.7% of 320,000 active. AID 2129;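 active = inhibition above the mean of all tested compounds plus 3 SD, cutoff set per campaign, cut at about 30% in these data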;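 also: inhibitors lower millipolarization by displacing the labeled peptide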
# MCL1-BIM inh: inhibitors of human MCL1 binding to BIM-BH3 peptide; Q07820; inhibition, % at 10.9 µM; GST-MCL1 / FITC-Bim-BH3 fluorescence polarization; 0.68% of 320,000 active;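 active = inhibition above the mean inhibition of all tested compounds plus 3 SD, set per campaign, cut at about 40% in these data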;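 also: higher means more loss of mP so more displacement of Bim peptide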
# Target sequence (Q07820 whole entry, looked up): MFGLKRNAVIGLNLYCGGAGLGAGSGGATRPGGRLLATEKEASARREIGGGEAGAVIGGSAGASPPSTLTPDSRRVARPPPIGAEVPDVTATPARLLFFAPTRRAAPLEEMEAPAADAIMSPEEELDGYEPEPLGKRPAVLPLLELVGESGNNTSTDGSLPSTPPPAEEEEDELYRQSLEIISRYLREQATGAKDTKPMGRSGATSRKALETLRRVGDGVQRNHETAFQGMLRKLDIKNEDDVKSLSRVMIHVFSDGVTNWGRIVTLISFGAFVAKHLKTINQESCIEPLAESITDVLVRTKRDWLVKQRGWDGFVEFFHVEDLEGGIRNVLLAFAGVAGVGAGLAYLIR
# GLD-1 RNA inh: GLD-1-TGE RNA interaction inhibition (C. elegans). purified GLD-1 + fluorescein TGE RNA, fluorescence polarization. inhibition, % at 5.96 µM. 0.44% of 320,000 active;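 active = percent inhibition above a per-plate cutoff, the plate mean of test compounds plus 3 SD, cut at about 30% in these data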
# Bcl-xL conf: counter-screen for MCL1 inhibitors: confirmation of human Bcl-xL inhibitors | 54% of 1,700 active | inhibition, % at 10.9 µM | GST-Bcl-xL / FITC-Bim BH3 peptide FP binding | shares compounds with MCL1-BIM inh;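 active = inhibition above a cutoff equal to the mean inhibition of all tested compounds plus 3 SD, cut at about 30% in these data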
# MCL1 inh confirm: confirmation of human MCL1 and BIM-BH3 interaction inhibitors; shares compounds with MCL1-BIM inh; GST-MCL1 / FITC-Bim-BH3 fluorescence polarization; inhibition, % at 10.9 µM; 61% of 1,700 active;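 active = inhibition above the average of all tested compounds plus 3 SD, cut at about 40% in these data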
# A number is an active result; i = inactive; ? = inconclusive; nt = no result shown; + = active, no number.
SMILES,MEX-5 binding,EBV gp42 inh,eLon inh,Bcl-xL primary,MCL1-BIM inh,GLD-1 RNA inh,Bcl-xL conf,MCL1 inh confirm
CCOc1ccccc1NC(=O)COC(=O)C(CC)c1ccccc1 (stereo not given),i,i,i,i,i,i,nt,nt
CCOC(=O)C1=CCN(S(=O)(=O)c2ccccc2C)C1c1ccc(F)cc1 (stereo not given),nt,nt,i,nt,nt,nt,nt,nt
CC(=O)c1ccc(OC(=O)C2CSC3(C)CCC(=O)N23)cc1 (stereo not given),nt,nt,i,i,i,i,nt,nt
CN(C)c1ccc(/C=C2\SC(=O)N(CC(O)Cn3c4ccccc4c4ccccc43)C2=O)cc1 (stereo not given),?,114.8,i,133.0,79.7,133.4,i,i
O=C1CC(/C=C/c2ccco2)=Nc2ccccc2N1,i,i,i,49.6,60.2,i,32.3,45.0
Cc1ccc(F)cc1NC(=O)CSc1n[nH]c(N)n1,nt,nt,i,nt,nt,i,nt,nt
CCNC(=O)COC(=O)c1cc(-c2ccco2)nc2ccccc12,i,i,i,i,50,i,i,76
Cc1ccc(SCC(=O)OCC(=O)N(CC(C)C)c2c(N)n(Cc3ccccc3)c(=O)[nH]c2=O)cc1C,i,nt,i,i,i,i,nt,nt
CCOC(=O)c1cn(Cc2cccc(Cl)c2)c2cc(C)nn2c1=O,i,i,i,i,i,i,nt,nt
Cc1ccsc1C(=O)OCC(=O)NC1CCCCC1,nt,nt,i,nt,nt,nt,nt,nt
COC(=O)CCC(=O)OC1(C)C(=O)C=C2C=C(c3ccsc3)OC=C2C1=O (stereo not given),-41.2,nt,i,i,51.4,i,i,76.5
COCCCn1c(=O)/c(=C\c2ccccc2OC(F)F)s/c1=C(/C#N)C(=O)N1CCOCC1,i,i,i,i,+,i,i,i
O=c1oc2c3c4c(cc2c(C(F)(F)F)c1CCN1CCOCC1)CCCN4CCC3,?,139,i,107,122,65,107,116
COc1cccc(CNC(=O)COC(=O)/C(C#N)=C/c2ccc(N(C)C)cc2)c1,nt,nt,i,117.3,136.5,123.2,89.2,116.1
O=C(O)C1Sc2[nH]c(=O)sc2C2c3ccc(O)cc3OC(=O)C12 (stereo not given),?,i,i,67,82,73,46,49
CN(C)c1ccc(/C=C/c2cc[n+]([O-])cc2)cc1,?,i,nt,101,109,52,89,100
CN1/C(=C\C=N\NC(=O)c2ccc(O)cc2)C(C)(C)c2ccccc21,i,i,i,39,47,32,i,i
O=C1C(Cl)=C(N2CCOCC2)C(=O)N1CCc1ccccc1,i,i,i,i,i,i,nt,nt
Cc1cccc(N2CSC3=C(C#N)C(c4ccc(C)o4)CC(=O)N3C2)c1 (stereo not given),i,i,nt,i,54.4,i,i,i
COC(=O)C1=COC(C)C2CN3CCc4c([nH]c5ccccc45)C3CC12 (stereo not given),i,i,i,89,91,48,62,80
CC(=O)Nc1ccc(-c2ccnc3c2CC(C(=O)Nc2cccnc2)O3)cc1 (stereo not given),nt,nt,i,nt,nt,nt,nt,nt
COC(=O)C1CSc2[nH]c(=O)sc2C1c1ccccc1 (stereo not given),-57,i,i,107,119,84,88,109
Cc1ccc(N(C(=O)c2ccc(S(=O)(=O)N3CCCC3)cc2)C2C=CS(=O)(=O)C2)cc1 (stereo not given),i,nt,i,i,i,i,nt,nt
Cc1ccc(NC(=S)NNc2ccc([N+](=O)[O-])cc2S(=O)(=O)Nc2ccccc2C(=O)O)cc1C,i,i,i,i,40,i,i,i
Cc1ccc(-c2ccc(/C=C(\C#N)C(=O)Nc3cc(C)nn3-c3ccccc3)o2)cc1,?,120,nt,123,+,120,+,+
SMILES,MEX-5 binding,EBV gp42 inh,eLon inh,Bcl-xL primary,MCL1-BIM inh,GLD-1 RNA inh,Bcl-xL conf,MCL1 inh confirm
O=S(=O)(Nc1nc2ccccc2nc1NCc1ccco1)c1ccc(Cl)cc1,i,i,i,i,i,i,nt,nt
Cc1cc(C=NCCCO)c(C)n1-c1cc(Cl)ccc1Cl,i,i,i,nt,nt,nt,nt,nt
O=C(CSc1nc2nn(-c3ccccc3)c(=O)c-2c2n1CCCCC2)c1ccc(O)c(O)c1,nt,nt,i,i,77.4,i,33.5,81.7
CCOP(=O)(OCC)C(Nc1ccc(OC)cc1)c1ccco1 (stereo not given),i,i,i,i,i,i,nt,nt
COc1cc2cc(CN(Cc3nnnn3Cc3ccco3)C3CCCCC3)c(=O)[nH]c2cc1OC,i,i,i,46.6,59.5,i,i,i
CCc1ccc(NC(=O)C2CCN(S(=O)(=O)c3cnc[nH]3)CC2)cc1,i,nt,i,i,i,i,nt,nt
CCSc1nnc(N2C(=O)C(O)=C(C(=O)c3ccco3)C2c2cccc(OC)c2)s1 (stereo not given),i,nt,i,60,60,79,65,76
NC(=S)N/N=C/c1ncc(C(F)(F)F)cc1Cl,i,i,i,146,153,101,95,113
COC(=O)c1cc(NC(=O)Cc2cccs2)cc(C(=O)OC)c1,i,nt,i,i,44.5,i,i,i
O=[N+]([O-])c1cc(CN2CCCC2)c2cccnc2c1O,nt,88.2,i,i,87.8,i,i,94.1
CCCCC1=CC2=C(c3ccco3)C(=O)C(C)(OC(=O)c3ccc(OC)cc3)C(=O)C2=CN1CC(C)C (stereo not given),i,i,i,i,i,i,nt,nt
Cc1ccc(C2C(C(=O)c3ccco3)=C(O)C(=O)N2c2ncccn2)cc1 (stereo not given),i,i,i,i,i,i,nt,nt
Cn1c(N)c(C#N)c2c(c1=S)CSC(C)(C)C2,i,i,i,i,i,i,nt,nt
N#CC(C(=O)NC1CC1)c1nc2ccccc2nc1N1CCCC1 (stereo not given),i,i,i,i,i,i,nt,nt
CCCCC1=CC2=C(c3ccco3)C(=O)C(C)(OC(=O)c3ccc(OC)cc3)C(=O)C2=CN1CCN1CCOCC1 (stereo not given),-38.0,i,i,71.5,93.0,41.2,i,i
CSc1nnc(N2C(=O)C(O)=C(C(=O)c3ccco3)C2c2ccc(F)cc2)s1 (stereo not given),i,nt,i,80,71,83,43,55
COc1ccccc1NC(=O)c1cc2c(=O)n(C)c3ccccc3c2n1C,i,i,i,i,i,i,nt,nt
CCCCOCCCNC(=O)C[C@@H]1C[C@@]2(C(=O)OC)CCCCC=C2N(Cc2ccccc2)C1=O,nt,nt,i,nt,nt,nt,nt,nt
CC(=O)c1ccccc1NC(=O)COC(=O)c1cc[n+]([O-])cc1,nt,nt,i,nt,nt,i,nt,nt
O=C(CN1CCC(C(=O)c2ccc(F)cc2)CC1)Nc1ccccc1Cl,i,nt,i,i,i,i,nt,nt
Cc1ccc(OCC(=O)c2c(N)n(C)c(=O)n(C)c2=O)c([N+](=O)[O-])n1,nt,nt,i,35.9,71.9,i,i,59.4
O=C(NNC(=O)c1ccccc1F)c1cccc(-n2cccc2)c1,i,nt,i,i,65,i,i,92
Cc1ccc([C@@H]2[C@@H]3C(=O)N(c4ccccc4)C(=O)[C@@H]3[C@]3(C)C(=O)N(Cc4ccc(-c5ccccc5)cc4)CC(=O)N23)o1,i,nt,i,i,i,i,nt,nt
O=C(CSc1nc2ccccc2c(=O)[nH]1)c1ccc(O)c(O)c1,i,i,i,i,48,i,38,66
CC(C)c1nc2cc(C(=O)N3CCN(c4cnccn4)CC3)ccc2o1,i,nt,i,i,i,i,nt,nt
Cc1ccc(S(=O)(=O)C(C#N)c2nc3ccccc3nc2N2CCCC2)cc1 (stereo not given),i,90.5,i,83.1,74.8,56.8,63.6,63.2
